# Of roughly 8,800 targets only a part is listed; those with a hit were picked by preference. About 0.5% of all pairs of compound and target were hits. Unmarked numbers belong to inactive results.
# Key:
# Assay in all cases: log2 fold change, soluble protein after heating vs DMSO (PISA); higher = thermal stabilisation; K562 lysate, 10 uM; active = over 0.2 and 3.5 SD of the protein, either way, in both replicates (recomputed)
# vemurafenib = compound: CCCS(=O)(=O)Nc1ccc(F)c(C(=O)c2c[nH]c3ncc(-c4ccc(Cl)cc4)cc23)c1F [vemurafenib]
# In short: (§1)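 Log-two fold change in thermal stability relative to solvent controls is reported from duplicates. For each sample, crude K562 extract from dounce-homogenised pellets in PBS pH 7.4 with 1 mM MgCl2, at 1 mg/mL protein, was treated with 10 μM compound for 30 min. Aliquots heated for 3 min across 48°C-58°C were pooled, brought to 0.5% NP-40 at 4°C and cleared at 21,000xg for 90 min. The supernatant was quantified by TMTpro 16plex LC-MS/MS with channel sums equalised.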
# [1] = compound: CCCS(=O)(=O)Nc1ccc(F)c(C(=O)c2c[nH]c3ncc(Cl)cc23)c1F
# In short: as §1
# barasertib = compound: CCN(CCCOc1ccc2c(Nc3cc(CC(=O)Nc4cccc(F)c4)[nH]n3)ncnc2c1)CCOP(=O)(O)O [barasertib]
# In short: as §1
# [2] = compound: CC[C@@H]1C(=O)N(C)c2cnc(Nc3ccc(C(=O)NC4CCN(C)CC4)cc3OC)nc2N1C1CCCC1
# In short: as §1
# volasertib = compound: CC[C@@H]1C(=O)N(C)c2cnc(Nc3ccc(C(=O)N[C@H]4CC[C@H](N5CCN(CC6CC6)CC5)CC4)cc3OC)nc2N1C(C)C [volasertib]
# In short: as §1
# [3] = compound: CCn1c(C(=O)N(C2CC2)C2CC2)cc2c3c(ncn3C)c(Nc3cc(C)n(C)n3)nc21
# In short: as §1
# [4] = compound: CCn1cc(-c2ccnc3[nH]c(-c4cccc(CN(C)C)c4)cc23)c(-c2ccc(NC(=O)N(C)C)cc2)n1
# In short: as §1
# [5] = compound: CN1CCC(CNc2ccc3ncc(-c4cccc(OC(F)(F)F)c4)n3n2)CC1
# In short: as §1
# saracatinib = compound: CN1CCN(CCOc2cc(OC3CCOCC3)c3c(Nc4c(Cl)ccc5c4OCO5)ncnc3c2)CC1 [saracatinib]
# In short: as §1
# sotrastaurin = compound: CN1CCN(c2nc(C3=C(c4c[nH]c5ccccc45)C(=O)NC3=O)c3ccccc3n2)CC1 [sotrastaurin]
# In short: as §1
# alvocidib = compound: CN1CC[C@H](c2c(O)cc(O)c3c(=O)cc(-c4ccccc4Cl)oc23)[C@H](O)C1 [alvocidib]
# In short: as §1
# Tubastatin A = compound: CN1CCc2c(c3ccccc3n2Cc2ccc(C(=O)NO)cc2)C1 [Tubastatin A]
# In short: as §1
# [6] = compound: CNC(=O)C1=CC=CC=C1NC2=NC(=NC=C2Cl)NC3=C(C=C(C=C3)N4CCOCC4)OC
# In short: as §1
# defactinib = compound: CNC(=O)c1ccc(Nc2ncc(C(F)(F)F)c(NCc3nccnc3N(C)S(C)(=O)=O)n2)cc1 [defactinib]
# In short: as §1
# [7] = compound: CNc1nc(-c2ccc3c(N)n[nH]c3c2)cc(N2C[C@@H](C(=O)NC3CCCCC3)CC[C@H]2C)n1
# In short: as §1
# encorafenib = compound: COC(=O)N[C@@H](C)CNc1nccc(-c2cn(C(C)C)nc2-c2cc(Cl)cc(NS(C)(=O)=O)c2F)n1 [encorafenib]
# In short: as §1
# [8] = compound: COC(=O)[C@H](CCSC)NC(=O)C1=C(C=C(C=C1)NC[C@H](CS)N)C2=CC=CC=C2
# In short: as §1
# alisertib = compound: COc1cc(Nc2ncc3c(n2)-c2ccc(Cl)cc2C(c2c(F)cccc2OC)=NC3)ccc1C(=O)O [alisertib]
# In short: as §1
# [9] = compound: COc1cc2nc(-c3cc(F)ccc3O)nc(N[C@@H]3CNC[C@H]3C(C)(C)O)c2cc1OC
# In short: as §1
# gefitinib = compound: COc1cc2ncnc(Nc3ccc(F)c(Cl)c3)c2cc1OCCCN1CCOCC1 [gefitinib]
# In short: as §1
# Chain of UniProt P00480 (P00480 whole entry, looked up): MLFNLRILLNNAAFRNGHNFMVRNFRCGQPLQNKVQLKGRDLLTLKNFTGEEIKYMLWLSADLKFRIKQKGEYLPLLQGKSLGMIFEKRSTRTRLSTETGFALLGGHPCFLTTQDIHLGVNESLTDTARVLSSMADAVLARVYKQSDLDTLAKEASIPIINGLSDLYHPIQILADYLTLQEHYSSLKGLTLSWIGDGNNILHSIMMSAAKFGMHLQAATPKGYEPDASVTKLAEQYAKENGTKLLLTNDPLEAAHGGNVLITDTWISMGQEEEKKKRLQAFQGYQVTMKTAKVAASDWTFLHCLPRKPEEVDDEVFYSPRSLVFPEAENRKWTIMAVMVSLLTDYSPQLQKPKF
# Chain of UniProt Q96IY1 (Q96IY1 whole entry, looked up): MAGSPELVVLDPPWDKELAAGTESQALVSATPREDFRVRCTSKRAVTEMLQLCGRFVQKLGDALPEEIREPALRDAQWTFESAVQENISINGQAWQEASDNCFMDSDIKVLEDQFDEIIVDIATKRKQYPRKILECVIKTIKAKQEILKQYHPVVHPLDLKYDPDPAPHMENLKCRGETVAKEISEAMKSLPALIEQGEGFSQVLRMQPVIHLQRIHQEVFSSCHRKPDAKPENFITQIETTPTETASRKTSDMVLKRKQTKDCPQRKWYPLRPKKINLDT
# Chain of UniProt Q9HBL8 (Q9HBL8 whole entry, looked up): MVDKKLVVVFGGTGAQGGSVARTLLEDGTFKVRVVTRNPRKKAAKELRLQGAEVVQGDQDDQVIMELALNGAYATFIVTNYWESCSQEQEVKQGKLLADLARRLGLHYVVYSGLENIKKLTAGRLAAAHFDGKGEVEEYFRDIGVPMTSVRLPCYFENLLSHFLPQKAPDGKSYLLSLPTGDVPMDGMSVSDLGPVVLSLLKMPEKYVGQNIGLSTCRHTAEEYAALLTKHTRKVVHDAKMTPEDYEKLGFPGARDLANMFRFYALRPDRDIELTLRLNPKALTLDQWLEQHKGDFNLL
# Chain of UniProt Q8IVI9 (Q8IVI9 whole entry, looked up): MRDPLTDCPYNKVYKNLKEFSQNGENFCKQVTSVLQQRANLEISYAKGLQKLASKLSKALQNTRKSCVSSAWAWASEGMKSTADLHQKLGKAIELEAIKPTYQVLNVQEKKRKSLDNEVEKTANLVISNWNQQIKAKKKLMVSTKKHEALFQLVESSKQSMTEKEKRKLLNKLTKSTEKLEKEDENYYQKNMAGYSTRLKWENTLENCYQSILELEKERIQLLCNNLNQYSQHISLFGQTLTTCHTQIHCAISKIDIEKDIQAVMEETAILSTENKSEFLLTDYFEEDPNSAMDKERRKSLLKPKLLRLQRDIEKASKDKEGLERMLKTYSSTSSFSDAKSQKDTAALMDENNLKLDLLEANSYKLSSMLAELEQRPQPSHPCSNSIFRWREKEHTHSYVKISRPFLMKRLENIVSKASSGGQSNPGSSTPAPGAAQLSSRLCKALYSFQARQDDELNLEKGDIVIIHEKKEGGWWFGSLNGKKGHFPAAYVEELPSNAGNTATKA
# Chain of UniProt Q6KC79 (Q6KC79 whole entry, looked up): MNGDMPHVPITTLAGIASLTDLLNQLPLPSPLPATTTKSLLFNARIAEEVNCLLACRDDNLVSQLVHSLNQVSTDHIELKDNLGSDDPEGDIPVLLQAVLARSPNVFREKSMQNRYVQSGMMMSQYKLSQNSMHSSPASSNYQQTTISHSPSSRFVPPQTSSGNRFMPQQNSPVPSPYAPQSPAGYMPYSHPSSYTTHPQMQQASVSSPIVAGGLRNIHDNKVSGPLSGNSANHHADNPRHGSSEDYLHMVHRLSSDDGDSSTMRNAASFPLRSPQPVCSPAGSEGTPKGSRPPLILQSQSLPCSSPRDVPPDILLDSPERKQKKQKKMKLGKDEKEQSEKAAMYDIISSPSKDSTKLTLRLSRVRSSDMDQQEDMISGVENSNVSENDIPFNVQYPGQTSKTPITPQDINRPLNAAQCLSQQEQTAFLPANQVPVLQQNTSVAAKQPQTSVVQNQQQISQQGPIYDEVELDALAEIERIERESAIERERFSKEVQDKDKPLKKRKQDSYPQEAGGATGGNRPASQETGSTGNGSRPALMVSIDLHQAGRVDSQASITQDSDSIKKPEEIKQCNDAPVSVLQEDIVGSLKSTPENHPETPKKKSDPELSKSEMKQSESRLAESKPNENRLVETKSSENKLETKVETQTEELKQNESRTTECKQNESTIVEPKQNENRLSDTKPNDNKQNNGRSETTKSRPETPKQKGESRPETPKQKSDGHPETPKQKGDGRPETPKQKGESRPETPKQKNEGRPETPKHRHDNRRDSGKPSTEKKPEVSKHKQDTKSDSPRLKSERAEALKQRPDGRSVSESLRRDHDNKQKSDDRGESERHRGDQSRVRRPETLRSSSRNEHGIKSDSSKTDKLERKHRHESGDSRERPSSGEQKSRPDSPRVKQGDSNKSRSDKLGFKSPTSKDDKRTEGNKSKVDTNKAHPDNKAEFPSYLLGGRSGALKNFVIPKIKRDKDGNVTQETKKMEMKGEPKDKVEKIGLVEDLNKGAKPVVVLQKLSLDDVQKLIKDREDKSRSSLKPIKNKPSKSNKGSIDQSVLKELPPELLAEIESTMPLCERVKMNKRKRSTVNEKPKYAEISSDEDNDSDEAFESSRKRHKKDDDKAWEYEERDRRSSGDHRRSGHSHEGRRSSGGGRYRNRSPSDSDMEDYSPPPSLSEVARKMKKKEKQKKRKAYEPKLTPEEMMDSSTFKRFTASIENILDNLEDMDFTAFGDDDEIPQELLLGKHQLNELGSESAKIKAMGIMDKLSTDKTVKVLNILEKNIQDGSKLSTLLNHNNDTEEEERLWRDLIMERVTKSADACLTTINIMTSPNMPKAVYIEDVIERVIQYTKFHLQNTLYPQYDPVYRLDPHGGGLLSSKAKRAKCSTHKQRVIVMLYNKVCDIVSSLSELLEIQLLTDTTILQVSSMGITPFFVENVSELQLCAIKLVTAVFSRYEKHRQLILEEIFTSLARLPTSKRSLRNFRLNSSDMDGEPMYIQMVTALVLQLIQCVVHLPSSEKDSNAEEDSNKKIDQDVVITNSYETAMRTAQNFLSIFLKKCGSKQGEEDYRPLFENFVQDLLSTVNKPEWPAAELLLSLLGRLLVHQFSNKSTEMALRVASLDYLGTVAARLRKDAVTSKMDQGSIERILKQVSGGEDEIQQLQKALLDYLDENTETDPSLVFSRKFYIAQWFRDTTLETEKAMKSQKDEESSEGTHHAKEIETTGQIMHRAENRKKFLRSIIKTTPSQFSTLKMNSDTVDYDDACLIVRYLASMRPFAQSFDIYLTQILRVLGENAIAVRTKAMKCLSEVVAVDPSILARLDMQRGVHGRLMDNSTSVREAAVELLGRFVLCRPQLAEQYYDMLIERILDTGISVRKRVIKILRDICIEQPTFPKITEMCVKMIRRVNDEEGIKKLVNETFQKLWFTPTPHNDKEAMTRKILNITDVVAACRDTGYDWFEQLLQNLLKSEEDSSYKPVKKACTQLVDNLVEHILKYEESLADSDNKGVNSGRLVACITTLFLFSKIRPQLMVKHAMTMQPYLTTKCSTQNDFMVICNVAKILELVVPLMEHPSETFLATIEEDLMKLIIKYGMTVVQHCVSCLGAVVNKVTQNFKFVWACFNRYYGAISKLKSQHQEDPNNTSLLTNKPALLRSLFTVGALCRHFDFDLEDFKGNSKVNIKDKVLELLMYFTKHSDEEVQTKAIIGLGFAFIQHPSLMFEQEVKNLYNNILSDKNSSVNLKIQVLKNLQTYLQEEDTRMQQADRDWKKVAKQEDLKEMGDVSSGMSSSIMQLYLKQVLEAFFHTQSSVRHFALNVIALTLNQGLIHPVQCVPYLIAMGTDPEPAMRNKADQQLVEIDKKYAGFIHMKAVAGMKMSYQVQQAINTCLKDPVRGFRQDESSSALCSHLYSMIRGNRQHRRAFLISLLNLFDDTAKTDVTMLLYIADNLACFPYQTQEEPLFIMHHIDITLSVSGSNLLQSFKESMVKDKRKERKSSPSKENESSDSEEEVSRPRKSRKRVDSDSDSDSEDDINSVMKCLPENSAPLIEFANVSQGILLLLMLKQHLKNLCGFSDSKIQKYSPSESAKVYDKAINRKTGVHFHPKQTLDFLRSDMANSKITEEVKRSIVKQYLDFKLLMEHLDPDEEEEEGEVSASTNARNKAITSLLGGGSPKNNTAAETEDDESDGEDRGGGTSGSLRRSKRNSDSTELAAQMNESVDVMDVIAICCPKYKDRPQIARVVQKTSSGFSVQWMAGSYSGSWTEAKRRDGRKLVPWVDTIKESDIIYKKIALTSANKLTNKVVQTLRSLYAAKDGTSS
Target,log2 fold change (vemurafenib),log2 fold change [1],log2 fold change (barasertib),log2 fold change [2],log2 fold change (volasertib),log2 fold change [3],log2 fold change [4],log2 fold change [5],log2 fold change (saracatinib),log2 fold change (sotrastaurin),log2 fold change (alvocidib),log2 fold change (Tubastatin A),log2 fold change [6],log2 fold change (defactinib),log2 fold change [7],log2 fold change (encorafenib),log2 fold change [8],log2 fold change (alisertib),log2 fold change [9],log2 fold change (gefitinib)
NEK9 (UniProt Q8TD19),-0.001,0.054,-0.008,0.004,-0.01,0.004,-0.046,0.048,0.035,-0.016,-0.062,-0.062,0.193,0.08,-0.009,-0.018,-0.008,-0.048,-0.01,-0.039
NCAPD3 (UniProt P42695),-0.032,0.047,0.06,-0.013,-0.088,0.035,0.068,-0.015,0.008,0.003,-0.006,-0.224,0.017,0.017,0.013,0.037,-0.018,-0.017,0,-0.002
NMRAL1 (UniProt Q9HBL8),-0.03,-0.023,0.178,0.045,-0.046,0.045,-0.092,0.053,0.011,-0.034,0,0.036,-0.044,-0.003,0.026,-0.003,0.406 (active),0.021,0.001,-0.002
NIPBL (UniProt Q6KC79),-0.015,0.091,0.017,-0.081,-0.048,0.04,-0.004,-0.042,-0.001,0.004,-0.008,-0.183,-0.04,0.006,0,0.008,0.09,-0.066,0.035,0.027
NSL1 (UniProt Q96IY1),-0.017,0,-0.06,0.005,0.007,0.048,-0.016,0.047,0.012,0.005,-0.026,-0.084,0.016,0.034,-0.004,-0.055,0.094,0.019,-0.014,-0.004
OTC (UniProt P00480),0.072,-0.063,0.063,-0.246,0.018,-0.035,-1.43,0.371,0.012,0.282,-1.18 (active),0.148,-0.134,-0.188,-0.152,-0.047,-0.018,0.218,-0.023,0.184
MRPL51 (UniProt Q4U2R6),0.032,0.028,0,-0.044,0.022,0.038,-0.309,0.16,0.02,0.008,-0.039,-0.018,0.016,0.198,-0.002,0.088,-0.208,-0.005,-0.005,-0.044
NOSTRIN (UniProt Q8IVI9),0.091,0.024,0.085,-0.178,-0.029,-0.026,0.025,-0.094,-0.001,-0.054,-0.009,-0.35 (active),0.027,0.07,0.061,-0.112,0.11,-0.019,0,0.004

# — the supplement of paper PMC10849652
